High-throughput results as filed in PubChem BioAssay.
Compounds with a hit are over-represented: about 2.4% of the library has one in this group of screens.
D2 antag: HTS Assay for Allosteric Antagonists of the Human D2 Dopamine Receptor: Primary Screen for Antagonists. D(2) dopamine receptor (Homo sapiens), P14416. HEK293 TREx D2 cells, calcium flux, dopamine EC80. inhibition, % at 10 µM. 2% of 340,000 active; in the data active means inhibition above about 30%; inactive means below that, where a call was filed; further: 0% is about no effect
Target sequence (P14416 whole entry, looked up): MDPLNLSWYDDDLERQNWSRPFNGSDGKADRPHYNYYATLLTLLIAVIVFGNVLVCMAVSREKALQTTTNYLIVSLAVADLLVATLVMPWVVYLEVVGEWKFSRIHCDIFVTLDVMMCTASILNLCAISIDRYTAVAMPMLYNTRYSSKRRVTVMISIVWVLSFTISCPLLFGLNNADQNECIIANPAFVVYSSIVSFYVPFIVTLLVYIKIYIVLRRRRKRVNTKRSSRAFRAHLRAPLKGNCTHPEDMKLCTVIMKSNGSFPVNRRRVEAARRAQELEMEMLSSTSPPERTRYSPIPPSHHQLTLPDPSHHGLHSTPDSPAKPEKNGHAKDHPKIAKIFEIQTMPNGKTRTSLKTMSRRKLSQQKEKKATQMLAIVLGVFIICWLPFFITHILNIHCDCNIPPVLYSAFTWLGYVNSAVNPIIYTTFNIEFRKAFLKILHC
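Overnight-induced (tetracycline, 30 C) HEK293 T-REx cells carrying force-coupled D2 receive a no-wash calcium dye, then compound, then EC80 dopamine at 180 s; signals are read kinetically throughout.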
D2 PAM-1: Beta-Arrestin HTS for Positive Allosteric Modulators of the Human D2 Dopamine Receptor: Potentiators | D(2) dopamine receptor (Homo sapiens), P14416 | DiscoveRx D2 beta-arrestin cells, luminescence, 90 min; 100% = 57 uM dopamine signal | potentiation, % (test concentration not listed) | 0.23% of 360,000 active; in the data active means potentiation above about 50%; inconclusive means mostly about 30% to 49%
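PathHunter D2 cells, attached overnight at 37 deg C, received compound in DMSO plus dopamine at EC20 (50 nM final) for 90 min at 37 deg C. Beta-arrestin recruitment was read as luminescence after 1 h with detection reagent at ambient temperature.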
D2 ag-1: Beta-Arrestin HTS for Positive Allosteric Modulators of the Human D2 Dopamine Receptor: Agonists; D(2) dopamine receptor (Homo sapiens), P14416; DiscoveRx PathHunter D2 beta-arrestin, luminescence, 90 min; 100% = 57 uM dopamine signal; activation, % (test concentration not listed); 0.084% of 360,000 active; in the data active means activation above about 40%; inconclusive means between about 15% and that limit
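DiscoveRx PathHunter D2 beta-arrestin cells (2,100/well) attached overnight, then compound-stimulated 90 min at 37 C in HBSS/10 mM HEPES/0.1% Tween-20 buffer; beta-galactosidase complementation read by luminescence after 1 h at ambient temperature. Dopamine 57 uM final (EC100) as control.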
D2 PAM-2: HTS Assay for Positive Allosteric Modulators of the Human D2 Dopamine Receptor: Primary Screen for Potentiators; D(2) dopamine receptor (Homo sapiens), P14416; HEK293 T-REx D2, calcium flux, EC20 dopamine potentiation; potentiation, % at 10 µM; 0.34% of 340,000 active; AID 485347, 2010;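 active means potentiation over 3 SD above the plate norm, cut at about 30% in these data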; further: 0% is about no effect
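Tetracycline-induced HEK293 T-REx cells force-coupled to calcium signalling expressed D2; compounds were pin-added after a 10 s baseline, read kinetically 180 s, then an EC20 dopamine challenge followed with a further 180 s calcium read.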
D2 ag-2: HTS Assay for Allosteric Agonists of the Human D2 Dopamine Receptor: Primary Screen for Agonists | 0.53% of 340,000 active | HEK293 T-REx D2 cells, calcium flux agonist mode | activation, % at 2 µM | AID 485358, 2010;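 active means activation over 3 SD above normal in the single-dose calcium agonist read, cut at about 30% in these data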; further: 0% is about no effect
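Agonism is scored from calcium flux in a force-coupled, inducible HEK293 cell line expressing D2, read kinetically for 180 s after compound addition against dopamine controls.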
The depositor's hits bear a star; ? = inconclusive; . = not tested or not shown.

SMILES	D2 antag	D2 PAM-1	D2 ag-1	D2 PAM-2	D2 ag-2
CCn1nc(-c2ccccc2)c(-c2ccccc2)c(C(=O)OCCOC)c1=O	.	.	.	23	0
CC(C)NC(=O)NNC(=O)Cn1nnc(-c2cccc(Cl)c2Cl)n1	2	-3	2	-1	0
Cc1cc(NC(=O)c2ccc(Cl)c(S(=O)(=O)N3CCOCC3)c2)no1	-16	-1	5	8	1
O=C(O)C1CC(=O)N(CCc2ccccc2)C1 (centres undefined)	-10	-15	-3	-7	1
Cc1c(Cc2ccccc2)sc(/N=C/c2c(O)ccc3ccccc23)c1C(N)=O	-7	57*	-2	-9	1
Cc1ccccc1NC(=O)Cc1nc(COC(=O)CNS(=O)(=O)c2cccc(Br)c2)cs1	35*	-5	-1	-8	0
CCCCNC(=S)NCc1ccc2[nH]c(C)cc2c1	30*	-12	1	1	-2
Cc1cccc(N2CCN(CC(O)COc3ccccc3Cl)CC2)c1 (centres undefined)	71*	-53	-5	-24	9
Cc1cc(NC(=O)CSc2nc(C(C)C)nc3sc(C)c(C)c23)no1	35*	3	7	6	0
Cc1c(CC(=O)N[C@@H](C)C(=O)O)c(=O)oc2cc3occ(-c4ccccc4)c3cc12	.	-8	-1	.	.
Cn1c(Cc2ccccc2)nnc1SCC(=O)NC1CC1	-10	-3	2	-1	0
O=C(Cc1ccc(F)cc1)NCCS(=O)(=O)N1CCN(c2ccccc2)CC1	46*	-6	?	-6	10
O=S(=O)(CCc1nc2ccccc2[nH]1)c1ccc(Br)cc1	-1	-13	-3	-3	-1
COc1cccc(/C=C/C(=O)OCC(=O)Nc2ccc(Cl)c(S(=O)(=O)N(C)C)c2)c1	-15	0	-3	4	2
Cc1ccc(OCc2cc(C(=O)NCC(C)c3ccccc3)no2)cc1C (centres undefined)	-17	-19	2	-3	1
COCCN1Cc2cccc(C(=O)Nc3ccc(C)cc3)c2C1=O	41*	0	2	4	1
COc1ccc(C(CNC(=O)c2cc3c(s2)CCC(C)C3)N2CCOCC2)cc1 (centres undefined)	20	-5	-3	-26	0
CCCS(=O)(=O)N1CCC(C(=O)N2CCC(Cc3ccccc3)CC2)CC1	-8	-8	-4	7	1
CC(=O)Nc1ccc(NC(=O)COC(=O)/C(=C/c2ccccc2)n2nnnc2C)cc1	4	-3	-5	2	1
C=CCN1C(=O)C(CC(=O)O)SC1=Nc1ccc(N=Nc2ccccc2)cc1 (centres undefined)	-8	-12	-3	39*	0
CCc1c(C)sc(NC(=S)N2CC(C)OC(C)C2)c1C(=O)OC (centres undefined)	-4	68*	2	-1	0
Nc1nc(NCCc2ccccc2)nc(NCc2ccccc2)c1[N+](=O)[O-]	45*	3	-2	0	1
O=C(Nc1ccc(Br)c(Cl)c1)c1ccco1	25	-34	1	.	0
COc1cccc(C2C(C(=O)c3cc4ccccc4o3)=C(O)C(=O)N2CCN(C)C)c1OC (centres undefined)	.	-29	-5	.	.
O=C(NCc1ccccc1)C(=O)NCC(c1ccco1)N1CCN(c2ccccc2F)CC1 (centres undefined)	-6	-2	-4	-5	11
SMILES	D2 antag	D2 PAM-1	D2 ag-1	D2 PAM-2	D2 ag-2
COc1ccccc1NC(=O)NCC1(N(C)C)CCCCC1	59*	-16	-4	-17	0
COc1ccc(C(OCC(O)CN(C)C2CCCCC2)c2ccc(OC)cc2)cc1 (centres undefined)	24	-13	-4	-3	0
Cc1ccc(NC(=O)CN2CCC(NC(=O)c3cccc(F)c3)CC2)cc1C	6	-37	0	-3	0
COc1ccc(N2CCN(c3nc(Nc4ccc(F)cc4)nc(OC)n3)CC2)cc1	-22	.	.	33*	-1
CC(C)(C)C(=O)/C=c1\s/c(=C\c2ccc(-c3ccc([N+](=O)[O-])cc3)o2)c(=O)n1CC(=O)NC(N)=O	91*	4	4	-29	206*
COc1ccc(C2Nc3ccccc3C(=O)N2NS(=O)(=O)c2ccccc2)cc1 (centres undefined)	39*	0	1	6	0
O=C(Cc1cccs1)Nc1cc(S(=O)(=O)N2CCCCC2)ccc1Cl	-17	0	0	77*	1
CS(=O)(=O)c1ccc2nc(NC(=O)CN3CCN(Cc4ccccc4)CC3)sc2c1	45*	-15	-1	-3	0
CCN(CC)S(=O)(=O)c1cc(NC(=O)CCNC(=O)c2ccccc2Cl)ccc1C	-10	-10	-5	4	0
Cc1nc2oc3ccccc3c(=O)c2c(=O)n1Cc1ccccc1	31*	-4	-1	-9	1
COc1ccc(C(CNc2ccc(S(=O)(=O)N3CCN(C)CC3)cc2[N+](=O)[O-])N(C)C)cc1 (centres undefined)	5	-2	-3	-15	1
Cn1c(=O)c2sccc2n2c(CCCC(=O)NCc3ccc4c(c3)OCO4)nnc12	-16	-9	-2	35*	0
COc1cc(C(=O)NC2CC3CCCC(C2)N3Cc2ccccc2)cc(OC)c1OC (centres undefined)	84*	-7	-2	-32	-1
O=C(CCC(C(=O)O)N1C(=O)c2ccccc2C1=O)Nc1ccccc1 (centres undefined)	.	-9	-5	.	.
COCCCN1C(=O)N(c2ccc(F)cc2)C(=O)C1CC(=O)Nc1ccc(OC)cc1 (centres undefined)	-2	-3	0	9	1
OC(CN1CCN(c2ccccc2F)CC1)c1ccc(F)cc1 (centres undefined)	1	-9	9	10	0
COc1ccc(NC(=O)C2CCC(=O)N2S(=O)(=O)c2ccc(C)cc2)cc1Cl (centres undefined)	34*	-14	-1	-45	1
CN(C)CC/C=C1\c2ccccc2COc2ccccc21	51*	-34	-5	-25	1
COc1cc(/C=N/Nc2nc(C)cc(C)n2)ccc1OC(=O)c1ccco1	-2	-9	2	9	0
Clc1ccc(N=C2SCC3CCCCN23)cc1 (centres undefined)	6	-4	-2	-18	0
Cc1ccc(/C=N/NC(=O)CSc2nnc(-c3ccccc3)n2-c2ccc(Cl)cc2)o1	12	54*	14	8	0
O=c1[nH]c(NNC(=S)NC2CCCCC2)nc2c1C1(CCCC1)Cc1ccccc1-2	38*	-2	-1	14	-2
Cc1c(C(=O)NCCCN2CCCC2=O)oc2ccc(S(=O)(=O)N3CCOCC3)cc12	44*	-6	-2	-4	1
C/C=C(\C)CN1CCN(c2cccc(C)c2C)CC1	85*	-28	1	-23	1
Cc1cccc(C(=O)N[C@H](C(=O)NCCc2ccc(Cl)cc2)C(C)C)c1	38*	-2	-2	-12	-1
